# Reference: PubChem BioAssay (NCI)
# The panel holds about 83,000 compounds, 20% with a hit somewhere; the sample as a whole holds those more often.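 The endpoint reported here, percent growth, reads 100 for growth as untreated, 0 for no net growth and -100 for all cells dead.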 Unmarked numbers belong to inactive results. Activity calls are given as the source filed them. The calls were made as follows: active = growth percent below 10; inactive = the rest.
# Legend:
# Assay in all cases: NCI-60 one-dose screen, 48 h (100 = growth as untreated, 0 = no growth, -100 = all killed)
# Details in all cases: 10 µM unless noted
# [1] = tested on: HT29 colon
# [2] = tested on: SNB-75 CNS
# [3] = tested on: SNB-19 CNS
# [4] = tested on: U251 CNS
# [5] = tested on: PC-3 prostate
# [6] = tested on: SK-MEL-5 melanoma
# [7] = tested on: UACC-62 melanoma
# [8] = tested on: LOX IMVI melanoma
# [9] = tested on: SK-MEL-28 melanoma
SMILES,growth [1],growth [2],growth [3] [%],growth [4],growth [5],growth [6],growth [7],growth [8],growth [9]
CC1=Nc2cnc(Nc3ccc(OCCN4CCCC4)cc3)nc2Nc2ccccc21,60.9%,20.1%,91.1,80.9%,61.7%,71.6%,84.3%,52.2%,94%
Cn1c(=O)c2c(nc(NC3=NS(=O)(=O)c4ccccc43)n2CC(=O)N2CCc3ccccc32)n(C)c1=O,101%,94.9%,101,101%,104%,101%,97.6%,91.2%,105%
CCCCCOc1ccc(C(=O)/C(Br)=C/C(=O)O)cc1,105%,73.8%,98.8,86.7%,99.6%,104%,90.9%,86.4%,87.4%
O=S(=O)(Nc1cc(Br)c(O)c2ccccc12)c1ccc(F)cc1,113%,100%,108,35.4%,32%,48.9%,54.2%,0.868% (active),81.1%
O=C(CCc1nnc(Cn2cnc3nc[nH]c3c2=O)o1)c1nc2ncccc2[nH]1,92%,92.5%,94.6,101%,105%,104%,94.3%,88.1%,111%
C=C1C(=O)O[C@H]2[C@H]1CC/C(COC(=O)CSCCSCC(=O)OC/C1=C/CC[C@@]3(C)O[C@H]3[C@H]3OC(=O)C(=C)[C@@H]3CC1)=C\CC[C@@]1(C)O[C@@H]21,0.0255% (active),56.6%,55.9,7.29% (active),1.19% (active),78.4%,25.6%,-53.3% (active),4.71% (active)
O=C(O)CCCN1C(=O)/C(=C/C(Cl)=C/c2ccccc2)SC1=S,7.49% (active),35.9%,37.4,21%,36.5%,38.4%,10.1%,-55.5% (active),7.4% (active)
Nc1nc2c([nH]1)c1[nH]c3ccccc3c1c1[nH]c3ccccc3c21,3.16% (active),44.5%,62.4,-6.57% (active),34.9%,58.7%,-31.9% (active),4.23% (active),-77.5% (active)
COc1cc(OC)c2sc(-c3ccc(-n4cncc4-c4ccc(OC)c(OC)c4)cc3)nc2c1,35.1%,87.1%,67.1,46%,27.6%,22.5%,53.4%,59.1%,71.8%
CCOC(=O)CNP(=O)(OC[C@@H](Cc1ccccc1)NC(=O)c1cc2ccccc2s1)Oc1ccccc1 (stereo partly drawn),57.2%,35.2%,87.7,66.5%,85.5%,88.2%,71.4%,76.2%,77%
COc1ccc(C(=O)Nc2cccc(C3CC(=O)c4c(cc(OC)c(OC)c4OC)O3)c2)cc1 (stereo not drawn),6.28% (active),-11.4% (active),18.3,9.47% (active),20.4%,9.7% (active),25.5%,26.1%,56.3%
O=C1N[C@@H]2NC(=[N+]3CCOCC3)N[C@@H]2N1,110%,94.5%,96,97.2%,106%,101%,90.1%,98.3%,101%
O=S(=O)(Nc1ccccc1)c1ccc(C2CC3(Cl)C(Cl)=C(Cl)C2(Cl)C3(Cl)Cl)cc1 (stereo not drawn),35.2%,69.6%,77.6,39.8%,13.5%,60.7%,43.6%,39%,68.3%
COc1ccc(/C(C)=C(/c2ccc(OCCCN(C)C)cc2)c2ccc(OC(=O)Cc3ccccc3)cc2)cc1,7.51% (active),79%,90,55.1%,71.9%,79.5%,70.2%,-5.23% (active),70.8%
CCn1c(SCC(=O)c2ccc(Br)cc2)nnc1-c1ccncc1,107%,81.7%,99.2,99.6%,102%,98.9%,96.8%,101%,109%
CCCC(O)Cn1ncc(C(=O)OCC)c1NC(=O)NCc1ccccc1F (stereo not drawn),81.1%,98.9%,102,93.8%,93.4%,93.2%,86.3%,93.9%,110%
CC[C@@H](C(=O)[C@@H](C)[C@@H](O)[C@H](C)[C@@H]1O[C@@H]([C@@H](CC)C(=O)NCCc2ccc(F)cc2)CC[C@@H]1C)C1O[C@]2(C=CC(=O)[C@]3(CC[C@@](C)([C@H]4CC[C@](O)(CC)[C@H](C)O4)O3)O2)[C@H](C)C[C@@H]1C (stereo partly drawn),47.2%,20.8%,26.2,28.4%,8.72% (active),24.6%,26.7%,52.8%,58.2%
